# Test results published in ChEMBL document CHEMBL3988442, “University of Dundee, Small-Polar-MMV Screening Library” (2021).
# Legend:
# [1] = biological target: T1, Aspartate--tRNA(Asp/Asn) ligase (Mycobacterium tuberculosis (strain ATCC 25618 / H37Rv)) (UniProt P9WFW3); assay: Assay for Asp RNA synthetase-1 from Mycobacterium tuberculosis; type: functional; set-up: scale not given: direction of the effect not stated beside the values; details: 30 µM; further: in the data most compounds retested in dose-response had high values
# T1 sequence (whole entry): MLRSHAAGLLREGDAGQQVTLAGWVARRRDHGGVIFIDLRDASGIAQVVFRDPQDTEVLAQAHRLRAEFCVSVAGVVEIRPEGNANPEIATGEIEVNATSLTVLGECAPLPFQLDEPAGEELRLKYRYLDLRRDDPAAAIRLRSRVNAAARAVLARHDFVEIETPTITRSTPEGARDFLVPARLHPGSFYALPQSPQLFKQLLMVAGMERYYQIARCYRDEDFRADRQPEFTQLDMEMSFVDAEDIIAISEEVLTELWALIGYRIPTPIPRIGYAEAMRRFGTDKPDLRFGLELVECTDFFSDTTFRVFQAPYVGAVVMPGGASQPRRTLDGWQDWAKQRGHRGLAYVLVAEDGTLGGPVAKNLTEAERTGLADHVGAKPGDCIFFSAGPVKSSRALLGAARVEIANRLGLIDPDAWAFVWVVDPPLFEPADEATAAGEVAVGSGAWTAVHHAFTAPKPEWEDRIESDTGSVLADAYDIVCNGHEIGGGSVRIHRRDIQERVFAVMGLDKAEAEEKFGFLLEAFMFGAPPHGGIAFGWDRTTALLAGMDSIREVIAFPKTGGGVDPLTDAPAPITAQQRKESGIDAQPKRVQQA
# [2] = biological target: Shiga toxin 2 (Escherichia coli O157:H7) (UniProt P09385+P09386); assay: E. coli 0.157:H7 Shiga Toxin SOP - stx2 screening assay; type: functional; set-up: scale not given: direction of the effect not stated beside the values; details: 30 µM
compound,measurement,setting,value
Cc1nc(Nc2ncccn2)cc(C2CCCN2C2CCOCC2)n1 (configuration not stated),Percent Effect,[1],2.13%
same,Percent Effect,[2],-0.835%
CCOc1nnc(CNC2CCCN(c3ccc(C)nn3)C2)s1 (configuration not stated),Percent Effect,[1],9.48%
same,Percent Effect,[2],19.6%
Cc1cnc2n(c1=O)CC(C(=O)NC1CC1)CS2 (configuration not stated),Percent Effect,[1],-3.65%
same,Percent Effect,[2],0.421%
CNc1cc(CNC(=O)c2ccccc2)nc(-c2ccncc2)n1,Percent Effect,[1],-4.09%
same,Percent Effect,[2],11.3%
O=C1NCC2(CCCN(Cc3ccccc3F)C2)Oc2ccccc21 (configuration not stated),Percent Effect,[1],-5.17%
same,Percent Effect,[2],-17.2%
Cc1cc(CN2CCOCS2(=O)=O)ccc1F,Percent Effect,[1],1.64%
same,Percent Effect,[2],3.93%
CC(C)CN1CCCC2(CCN(C(=O)c3cnccn3)C2)C1 (configuration not stated),Percent Effect,[1],1.03%
same,Percent Effect,[2],-7.5%
COc1ncc(-c2nccn2CCN(C)C)cn1,Percent Effect,[1],-0.836%
same,Percent Effect,[2],-6.87%
O=C(c1ccc[nH]1)N1CCC2(CC1)C(=O)Nc1ccccc12,Percent Effect,[1],-1.68%
same,Percent Effect,[2],16.7%
Cc1cc(CN2CCN(C(=O)CCc3cccc(F)c3F)CC2)on1,Percent Effect,[1],-2.44%
same,Percent Effect,[2],-2.21%
O=C(Cc1cccc(Cl)c1)N[C@@H]1CCNC[C@H]1O,Percent Effect,[1],-3.06%
same,Percent Effect,[2],49.4%
O=C(NCc1cccnc1)C1=NOC2(CCN(S(=O)(=O)C3CC3)C2)C1 (configuration not stated),Percent Effect,[1],-3.41%
same,Percent Effect,[2],-21.8%
CN1CCN(C(=O)c2cnc3c(cnn3C3CCCC3)c2)CC1,Percent Effect,[1],-4%
same,Percent Effect,[2],-2.45%
CS(=O)(=O)N1CCC[C@]2(C[C@@H](Oc3ncccc3F)CO2)C1,Percent Effect,[1],7.67%
same,Percent Effect,[2],-11.6%
COc1ccc(Br)c(C(=O)NCCNc2ccc(C(F)(F)F)cn2)c1,Percent Effect,[1],7.7%
same,Percent Effect,[2],23.3%
CCc1nc(CN2CCN(C(=O)C3CCCCC3)CC2)cs1,Percent Effect,[1],-0.656%
same,Percent Effect,[2],1.6%
COc1ccc(CNCC(C)Oc2ccccn2)cc1Br (configuration not stated),Percent Effect,[1],-3.54%
same,Percent Effect,[2],-30.6%
COCCC(=O)N1CCN(CCN(C)C)c2ncccc2C1,Percent Effect,[1],4.55%
same,Percent Effect,[2],-25.6%
Cc1cc(C(=O)N2CCCCC2C)ccc1NCC(=O)N1CCOCC1 (configuration not stated),Percent Effect,[1],-12.3%
same,Percent Effect,[2],-49.1%
O=C(CCSc1ccc(F)cc1)NS(=O)(=O)c1ccc2c(c1)OCCO2,Percent Effect,[1],-0.411%
same,Percent Effect,[2],-1.47%
N#Cc1ccnc(N2CCN(Cc3cccc(F)c3)CC2)c1,Percent Effect,[1],-3.46%
same,Percent Effect,[2],12.2%
c1ccc2sc(CN3CCOC(Cn4cncn4)C3)nc2c1 (configuration not stated),Percent Effect,[1],-5.32%
same,Percent Effect,[2],14%
CCn1cnnc1CNC(=O)N1CCN(c2nc(C)c(C)s2)CC1,Percent Effect,[1],-5.01%
same,Percent Effect,[2],-22.1%
Cc1cc(CN(C)C(=O)C2CCS(=O)(=O)C2)no1 (configuration not stated),Percent Effect,[1],-3.37%
same,Percent Effect,[2],-1.66%
O=C(Nc1cc(F)ccc1OCC1CCCO1)N1CCCC1 (configuration not stated),Percent Effect,[1],-3.7%
same,Percent Effect,[2],0.98%
CCn1nc2c(cc1=O)CN(Cc1nc(-c3ccccn3)no1)CC2,Percent Effect,[1],29%
same,Percent Effect,[2],-43.5%
Cc1nc(CN2C(=O)COC3(CCN(Cc4ccco4)CC3)C2C)cs1 (configuration not stated),Percent Effect,[1],-2.99%
same,Percent Effect,[2],-19.9%
O=C(CCCc1cn[nH]c1)N1C[C@@H](CN2CCOCC2)[C@@H](CO)C1,Percent Effect,[1],4.17%
same,Percent Effect,[2],-29.7%
O=C(CCCc1ccc(F)cc1)N1C[C@@H](CN2CCOCC2)[C@@H](CO)C1,Percent Effect,[1],5.03%
same,Percent Effect,[2],-6.96%
O=C([C@@H]1CC[C@@H]2[C@@H](CCN2Cc2cccc(F)c2)O1)N1CCCCO1,Percent Effect,[1],0.291%
same,Percent Effect,[2],-15%
COc1c(C2CCCN2C(=O)c2cccc(C(N)=O)c2)c(C)nn1C (configuration not stated),Percent Effect,[1],0.375%
same,Percent Effect,[2],18%
Cc1nc(CN2CCCn3c(nc(Cn4ccnc4)cc3=O)C2)cs1,Percent Effect,[1],0.435%
same,Percent Effect,[2],-3.23%
O=C(O)C1(Cc2cccc(-c3ccc(F)c(F)c3)c2)CCOCC1,Percent Effect,[1],4.93%
same,Percent Effect,[2],7.92%
CCCN1CCN(C(=O)c2scnc2C)CC1,Percent Effect,[1],-0.389%
same,Percent Effect,[2],5.75%
c1cc2n(n1)CC(CNCc1ccc(OC3CCCCC3)nc1)CN2 (configuration not stated),Percent Effect,[1],-3.37%
same,Percent Effect,[2],-39.3%
CC(C)c1cc2c(O)nc(CSCC(=O)O)nc2s1,Percent Effect,[1],-0.29%
same,Percent Effect,[2],-12.1%
COc1cccc(C2CC(=O)Nc3nc(N4CCOCC4)sc32)c1OC (configuration not stated),Percent Effect,[1],63.4%
same,Percent Effect,[2],-3.76%
Cc1ccc(C)c(C(C(=O)O)N2CCCN(Cc3ccccn3)CC2)c1 (configuration not stated),Percent Effect,[1],-3.28%
same,Percent Effect,[2],2.34%
CNC(=O)[C@H]1C[C@@H]2CN(C(=O)Nc3ccc(F)cc3)C[C@H]1O2,Percent Effect,[1],-1.56%
same,Percent Effect,[2],-24.2%
COc1ccc2c(c1)C1(CCN(Cc3ccncc3)CC1)N(C)CC2,Percent Effect,[1],2.26%
same,Percent Effect,[2],-1.38%
CN(C)c1ccccc1C(=O)N1C[C@@H](CN2CCCCC2)[C@@H](CO)C1,Percent Effect,[1],-5.26%
same,Percent Effect,[2],17.7%
CNc1cncc(C2CCCN2Cc2ccccn2)n1 (configuration not stated),Percent Effect,[1],-3.38%
same,Percent Effect,[2],-10.2%
Cn1cc(N2CC3(COCCN(Cc4ccsc4)C3)OCC2=O)cn1 (configuration not stated),Percent Effect,[1],13.7%
same,Percent Effect,[2],-3.88%
Cn1cccc1C(CNC(=O)c1ccc(F)cc1F)N1CCCCCC1 (configuration not stated),Percent Effect,[1],1.24%
same,Percent Effect,[2],-33.8%
COCCn1ccnc1C1CCCN(C(=O)CSCC2CC2)C1 (configuration not stated),Percent Effect,[1],-2.09%
same,Percent Effect,[2],12.8%
c1ccc(CN2CCCC2Cn2cncn2)nc1 (configuration not stated),Percent Effect,[1],3.85%
same,Percent Effect,[2],-7.85%
O=C(CCc1ccc(O)cc1)N1CCC(Cc2ccc(CO)cc2)C1 (configuration not stated),Percent Effect,[1],-0.39%
same,Percent Effect,[2],-14.8%
COc1ccc(-c2csc(N)c2C#N)cc1OC,Percent Effect,[1],3.46%
same,Percent Effect,[2],-24.5%
COc1ccccc1CC(=O)NCCCN1CCCC1C(=O)N(C)C (configuration not stated),Percent Effect,[1],5.61%
same,Percent Effect,[2],-5.75%
Cn1cnnc1CNC(=O)Nc1cc(C(F)(F)F)c[nH]c1=O,Percent Effect,[1],1.79%
same,Percent Effect,[2],27.2%
CS(=O)(=O)NCc1n[nH]c2c1CCN(C(=O)c1ccsc1)C2,Percent Effect,[1],9.64%
same,Percent Effect,[2],-7.46%
